Measurements reported in PubChem BioAssay AID1159580 (chemical genetic matrix, 2015).
Screen size: about 5,500 compounds; about 2,000 (36%) were called active. Inconclusive results (about 18%) are left out. Cut-off read from the data, not from the text of the source: active = normalized growth mostly below about 0.91 (no sharp cut-off); inconclusive = no clear call, values can overlap the other calls; inactive = mostly above about 0.92. The list shows a part of the results.

Assay: chemical genetic growth profiling, strain panel (AID 1159580);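 note: tested at 20 µM; growth read once vehicle control cultures reached saturation at 30 °C; 1 = growth at the plate median or of vehicle wells; lower values mean less growth of the strain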
Details: growth OD

Measured: normalized growth

CC(C)CC1NC(=O)NC1=O (stereo not drawn)
inactive: S. cerevisiae deletion strains, locus YAL013W, strain DEP1, hits give low values 1.02 | S. cerevisiae deletion strains, locus YBR229C, strain ROT2, hits give low values 1.01 | S. cerevisiae deletion strains, locus YDL101C, strain DUN1, hits give low values 1 | S. cerevisiae deletion strains, locus YDL134C, strain PPH21, hits give low values 1.05 | S. cerevisiae deletion strains, locus YDR150W, strain NUM1, hits give low values 1.01 | S. cerevisiae deletion strains, locus YEL061C, strain CIN8, hits give low values 1.02 | S. cerevisiae deletion strains, locus YGR078C, strain PAC10, hits give low values 1.01 | S. cerevisiae deletion strains, locus YGR229C, strain SMI1, hits give low values 1.01 | S. cerevisiae deletion strains, locus YHR030C, strain SLT2, hits give low values 1.04 | S. cerevisiae deletion strains, locus YHR087W, strain rtc3, hits give low values 1.02 | S. cerevisiae deletion strains, locus YJR043C, strain POL32, hits give low values 1.01 | S. cerevisiae deletion strains, locus YJR075W, strain HOC1, hits give low values 1.02 | S. cerevisiae deletion strains, locus YLR039C, strain RIC1, hits give low values 1 | S. cerevisiae deletion strains, locus YLR058C, strain SHM2 (second series), hits give low values 0.998 | S. cerevisiae deletion strains, locus YLR085C, strain ARP6, hits give low values 1.07 | S. cerevisiae deletion strains, locus YLR262C, strain YPT6, hits give low values 1 | S. cerevisiae deletion strains, locus YML094W, strain GIM5, hits give low values 1.03 | S. cerevisiae deletion strains, locus YMR219W, strain ESC1, hits give low values 1.01 | S. cerevisiae deletion strains, locus YMR263W, strain SAP30, hits give low values 1.01 | S. cerevisiae deletion strains, locus YMR307W, strain GAS1, hits give low values 1.02 | S. cerevisiae deletion strains, locus YNL153C, strain GIM3, hits give low values 1.01 | S. cerevisiae deletion strains, locus YNL298W, strain CLA4 (second series), hits give low values 0.984 | S. cerevisiae deletion strains, locus YNL322C, strain KRE1, hits give low values 1.02 | S. cerevisiae deletion strains, locus YNR030W, strain Alg12, hits give low values 1.02 | S. cerevisiae deletion strains, locus YPL055C, strain LGE1, hits give low values 1.07 | S. cerevisiae deletion strains, locus YPL241C, strain CIN2, hits give low values 1.02 | S. cerevisiae deletion strains, locus YPR135W, strain CTF4, hits give low values 1.13 | S. cerevisiae strains, strain wild type, hits give low values 1.02
